Measured values as given in PubChem BioAssay (EPA / NIEHS).
Results filed as inconclusive are left out. Active and inactive are the calls of the source. The calls were made as follows: active = hit-call score of the fitted dose curve at least 0.9, where 1 is the maximum; inconclusive = response in the unintended direction; inactive = score below 0.9.

Molecular target: Cellular tumor antigen p53 (Homo sapiens) (UniProt P04637)
Experiment: TOX21_p53_BLA_p5_ratio: Tox21 HCT-116 p53 Agonism Beta-lactamase Assay, Ratio, Phase 5 (AID 2283599)
In short: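 Beta-lactamase reporter ratio (blue 460 nm over green 530 nm, 405 nm excitation) after 2 h CCF4-AM loading, in HCT-116 cells exposed 16 h at 37 C to compounds pinned at 217-fold dilution. Increases relative to DMSO baseline scored.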

Chain of Cellular tumor antigen p53 (Homo sapiens) (P04637 whole entry, looked up): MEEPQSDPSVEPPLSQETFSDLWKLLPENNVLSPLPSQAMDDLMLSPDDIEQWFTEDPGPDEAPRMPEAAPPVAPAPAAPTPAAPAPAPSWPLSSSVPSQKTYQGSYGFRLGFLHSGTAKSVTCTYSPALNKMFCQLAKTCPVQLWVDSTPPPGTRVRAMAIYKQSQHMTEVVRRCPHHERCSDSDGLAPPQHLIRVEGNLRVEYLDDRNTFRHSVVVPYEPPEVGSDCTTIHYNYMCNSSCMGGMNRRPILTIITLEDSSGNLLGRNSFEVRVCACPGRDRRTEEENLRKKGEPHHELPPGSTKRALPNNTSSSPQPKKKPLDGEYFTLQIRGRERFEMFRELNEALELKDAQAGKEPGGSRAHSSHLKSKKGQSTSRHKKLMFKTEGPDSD

SMILES | outcome | AC50
FC(F)(F)c1ccccc1-n1ccnc1 | inactive | –
CCN(CCO)CCCC(C)Nc1ccnc2cc(Cl)ccc12 (stereo not drawn) | inactive | –
NC(CO)C(=O)NNCc1ccc(O)c(O)c1O (stereo not drawn) | inactive | –
CCC(C=O)CC | inactive | –
CC(=O)Nc1ccc(OCC(O)CNC(C)C)cc1 (stereo not drawn) | inactive | –
CCN1C(=O)c2ccccc2C1Nc1ccc(OCCN2CCCCC2)cc1 (stereo not drawn) | inactive | –
CN[C@@H]1CCc2[nH]c3ccc(C(N)=O)cc3c2C1 | inactive | –
CC1(C)S[C@@H]2[C@H](NC(=O)[C@@H](NC(=O)N3CCNC3=O)c3ccccc3)C(=O)N2[C@H]1C(=O)O | inactive | –
CC/C(=C(/CC)c1ccc(OP(=O)(O)O)cc1)c1ccc(OP(=O)(O)O)cc1 | inactive | –
CN(C)CCC(O)(c1ccccc1)c1ccccc1Cl (stereo not drawn) | inactive | –
Cc1cc(N)c(S(=O)(=O)O)cc1Cl | inactive | –
O=C1c2ccccc2C(=O)N1CO | inactive | –
CCCCCCOC(=O)c1cccnc1 | inactive | –
CC(N)CN (stereo not drawn) | inactive | –
Cc1scc2c1N(C(=O)CN1CCN(C)CC1)c1ccccc1NC2=O | inactive | –
CCN1CCCC1CNC(=O)c1cc(S(N)(=O)=O)ccc1OC (stereo not drawn) | inactive | –
CC(C)(C)c1nnc(NS(=O)(=O)c2ccccc2)s1 | inactive | –
Oc1ccc(C(O)CNCCCCCCNCC(O)c2ccc(O)c(O)c2)cc1O (stereo not drawn) | inactive | –
COCCOC(=O)CC#N | inactive | –
N[C@@H](C(=O)N[C@@H]1C(=O)N2C(C(=O)O)=C(Cl)CC[C@H]12)c1ccccc1 | inactive | –
CC(C)C(=O)OCC(C)(C)C(O)C(C)C (stereo not drawn) | inactive | –
C=CCCCCCC | inactive | –
CC(C)c1ccccc1C(C)C | – | 67 µM (active)
COC(=O)CC[C@H](N)C(=O)O | inactive | –

Tested on: not listed separately
Experiment: TOX21_p53_BLA_p5_viability: Viability Assessment in the Tox21 HCT-116 p53 Agonism Beta-lactamase Assay, Phase 5 (AID 2283600)
In short: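 Decreased CellTiter-Glo luminescence denotes lost viability. Exposure: 16 h at 37C, 5% CO2, with compounds from DMSO stocks diluted 217-fold in wells of 4000 cells.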

SMILES | outcome
CC1(C)O[C@@H]2C[C@H]3[C@@H]4CCC5=CC(=O)CC[C@]5(C)[C@@]4(F)[C@@H](O)C[C@]3(C)[C@]2(C(=O)CCl)O1 | inactive
FC(F)(F)c1ccccc1-n1ccnc1 | inactive
CCN(CCO)CCCC(C)Nc1ccnc2cc(Cl)ccc12 (stereo not drawn) | inactive
NC(CO)C(=O)NNCc1ccc(O)c(O)c1O (stereo not drawn) | inactive
COc1cc(C(=O)N2CCCCCCC2)cc(OC)c1OC | inactive
CC(=O)Nc1ccc(OCC(O)CNC(C)C)cc1 (stereo not drawn) | inactive
CC1(C)S[C@@H]2[C@H](NC(=O)[C@@H](NC(=O)N3CCNC3=O)c3ccccc3)C(=O)N2[C@H]1C(=O)O | inactive
CN(C)CCC(O)(c1ccccc1)c1ccccc1Cl (stereo not drawn) | inactive
O=C1c2ccccc2C(=O)N1CO | inactive
CCCCCCOC(=O)c1cccnc1 | inactive
CCN1CCCC1CNC(=O)c1cc(S(N)(=O)=O)ccc1OC (stereo not drawn) | inactive
C[C@@H](c1ncncc1F)[C@](O)(Cn1cncn1)c1ccc(F)cc1F | inactive
CC(C)(C)c1nnc(NS(=O)(=O)c2ccccc2)s1 | inactive
O=C(c1ccc(Cl)cc1)c1ccc(Cl)cc1 | inactive
O=C(Oc1ccccc1C(=O)O)c1ccccc1O | inactive
CC(C)(C)NSc1nc2ccccc2s1 | inactive
N[C@@H](C(=O)N[C@@H]1C(=O)N2C(C(=O)O)=C(Cl)CC[C@H]12)c1ccccc1 | inactive
CC(C)C(=O)OCC(C)(C)C(O)C(C)C (stereo not drawn) | inactive
C=CCCCCCC | inactive
CC(C)c1ccccc1C(C)C | inactive

Molecular target: Cellular tumor antigen p53 (Homo sapiens) (UniProt P04637)
Experiment: TOX21_p53_BLA_p4_ratio: Tox21 HCT-116 p53 Agonism Beta-lactamase Assay, Ratio, Phase 4 (AID 2283601)
In short: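 Signal is the blue/green (460nm/530nm) ratio of cleaved versus uncleaved CCF4-AM substrate, read after 2 h substrate loading. Cells were HCT116 carrying the p53-responsive beta-lactamase reporter, dosed 16 h at 37C, 5% CO2; CellTiter-Glo measured in parallel.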

SMILES | outcome
CC1(C)O[C@@H]2C[C@H]3[C@@H]4CCC5=CC(=O)CC[C@]5(C)[C@@]4(F)[C@@H](O)C[C@]3(C)[C@]2(C(=O)CCl)O1 | inactive
Cc1cccc(C)c1NC(=O)NC1=CCCN1C | inactive
NC(CO)C(=O)NNCc1ccc(O)c(O)c1O (stereo not drawn) | inactive
COc1cc(C(=O)N2CCCCCCC2)cc(OC)c1OC | inactive
CCC(C=O)CC | inactive
CC(=O)Nc1ccc(OCC(O)CNC(C)C)cc1 (stereo not drawn) | inactive
CCN1C(=O)c2ccccc2C1Nc1ccc(OCCN2CCCCC2)cc1 (stereo not drawn) | inactive
CN[C@@H]1CCc2[nH]c3ccc(C(N)=O)cc3c2C1 | inactive
CC(=O)OCC1=C(C(=O)O)N2C(=O)[C@@H](NC(=O)Cc3ccccc3)[C@H]2SC1 | inactive
CC/C(=C(/CC)c1ccc(OP(=O)(O)O)cc1)c1ccc(OP(=O)(O)O)cc1 | inactive
COCc1ccc(COC)cc1 | inactive
Cc1ccccc1N1C(=O)c2cc(S(N)(=O)=O)c(Cl)cc2NC1C (stereo not drawn) | inactive
NCC1CCC(C(=O)Oc2ccc(CCC(=O)O)cc2)CC1 (stereo not drawn) | inactive
O=C1c2ccccc2C(=O)N1CO | inactive
CCCCCCOC(=O)c1cccnc1 | inactive
CC(N)CN (stereo not drawn) | inactive
CCN1CCCC1CNC(=O)c1cc(S(N)(=O)=O)ccc1OC (stereo not drawn) | inactive
C[C@@H](c1ncncc1F)[C@](O)(Cn1cncn1)c1ccc(F)cc1F | inactive
O=C(c1ccc(Cl)cc1)c1ccc(Cl)cc1 | inactive
O=C(Oc1ccccc1C(=O)O)c1ccccc1O | inactive
COCCOC(=O)CC#N | inactive
CC(=O)OCC(=O)[C@@]1(O)[C@H](C)C[C@H]2[C@@H]3C[C@H](F)C4=CC(=O)C=C[C@]4(C)[C@H]3[C@@H](O)C[C@@]21C | inactive
CC(C)C(=O)OCC(C)(C)C(O)C(C)C (stereo not drawn) | inactive
CC(C)c1ccccc1C(C)C | inactive
